From PubChem BioAssay (NCATS)
Results filed as inconclusive are left out. Entries that show only a call come without a potency. The source made the active and inactive calls. Calls come from the whole dose curve; as a rule, active = well fitted inhibition curve with a large enough effect; inconclusive = small, poorly fitted or top-dose-only effect; inactive = flat fitted curve, though single readings scatter.

tested on: Zika virus NS2B-NS3 protease; assay: Primary screen GU AMC qHTS for Zika virus inhibitors (AID 1347154); details: Zika NS2B-NS3 unlinked protease, AMC fluorogenic substrate; series mostly up to 54.1 µM; note: nearly all actives have a fitted effect of over 70% in size
Source text: Avindra Nath, Ph.D., National Institute of Neurological Disorders and Stroke (NINDS), Bethesda, MD
Radhakrishnan Padmanabhan, Ph.D., Georgetown University (GU), Washington D.C.
Zika Virus causes congenital defects, including microcephaly and is associated with Guillain-Barre syndrome, eningoencephalitis and myelitis in infected adult. […] Using a target-based approach, we hope to establish a screening paradigm to uncover novel, cell-active NS2B-NS3 protease (Zika Virus) specific inhibitors from NCATS' collection of small molecules using qHTS.
Early Translation Branch (ETB)
National Center for Advancing Translational Sciences (NCATS), Rockville, MD
National Institute of Health (NIH), Bethesda, Maryland
Padmanabhan lab provided the NS2B hydrophilic domain and NS3 protease domain in a noncovalent complex used for the unlinked assay. Control compound aprotinin is obtained from Thermo Scientific (#78432; Waltham, Massachusetts). NS2B-NS3 AMC substrate (Bz-Nle-Lys-Arg-Arg-AMC; Nle-KRR-AMC) purchased from Bachem (#I-1995; Torrance, CA). Ac-VKTGKR-AMC purchased from Genscript or Bachem, Ac-FAAGKR-AMC purchased from Genscript, Ac-GLVKRR-AMC purchased from Genscript, Ac-LKKR-AMC purchased from Genscript.
GU AMC unlinked NS2B-NS3 protease qHTS protocol
Briefly, 3 microL of Zika virus unlinked NS2B-NS3 protease (25 nM for linked final concentration), in assay buffer (10 mM Tris-HCl pH 8.0 with 0.01% Tween 20) was dispensed into a 1,536-well solid-bottom black plate (Greiner Bio One, Monroe, NC). […] Plates were then read immediately on a ViewLux High-throughput CCD imager (PerkinElmer, Waltham, MA) equipped with standard UV fluorescence optics (340(30) nm excitation, 450(20) nm emission) then incubated (room temperature, protected from light) for 15 minutes (~20% conversion). The change in fluorescence intensity over the 15-minute reaction period was normalized against no-inhibitor and no-enzyme controls and the resulting percent inhibition data were fitted to a 4-parameter Hill equation. Aprotinin was used as the intraplate control.
Potency is the fitted concentration of half-maximal effect.

How did the Potency turn out when C[C@]12CCC(=O)C=C1[C@@H]1C[C@@H]1[C@H]1[C@@H]3[C@@H]4C[C@@H]4[C@@]4(CCC(=O)O4)[C@@]3(C)CC[C@@H]12 was run?
Its Potency is “inactive”.

Which Potency does the source give for CC(=O)Oc1ccc(C(=C2CCCCC2)c2ccc(OC(C)=O)cc2)cc1 here?
The Potency was “inactive”.

For CCCC(=O)Nc1ccc(OCC(O)CNC(C)C)c(C(C)=O)c1 (stereo not given), which Potency is on record?
The Potency was “inactive”.

COc1cc2c(cc1OC)C(C(C(=O)N(CCc1ccc(OC)c(OC)c1OC)CCc1ccc(OC)c(OC)c1OC)c1ccccc1)=NCC2 (stereo not given) was tested. Which Potency did it give?
The Potency was “inactive”.

For CN(C)C(=S)SC(=S)N(C)C, which Potency is on record?
Its Potency is “inactive”.

Which Potency does the source give for CC(=O)Oc1ccc(C(c2ccc(OC(C)=O)cc2)c2ccccn2)cc1 here?
Its Potency is “inactive”.

For CC1=C(C(=O)O)N2C(=O)[C@@H](NC(=O)[C@H](N)c3ccc(O)cc3)[C@H]2SC1, which Potency is on record?
The Potency was “inactive”.

How did the Potency turn out when C#C[C@]1(O)CC[C@H]2[C@@H]3CCC4=CC(=O)CC[C@@H]4[C@H]3CC[C@@]21C was run?
Its Potency is “inactive”.

Which Potency does the source give for CCCCCCCCCCCCCCCCOP(=O)([O-])OCC[N+](C)(C)C here?
The Potency was “inactive”.

Nc1ccn([C@@H]2O[C@H](CO)[C@@H](O)C2(F)F)c(=O)n1 was tested. Which Potency did it give?
Its Potency is “inactive”.

Cc1c(C)n(Cc2ccccc2)c2ccc(C(=O)OCCN(C)C)cc12 was tested. Which Potency did it give?
Its Potency is “inactive”.

Which Potency does the source give for COC(=O)CCc1ccc(OCC(O)CNC(C)C)cc1 (stereo not given) here?
The Potency was “inactive”.

CC(=O)Oc1ccc2c(c1)CC[C@@H]1[C@@H]2CC[C@]2(C)[C@@H](O)CC[C@@H]12 was tested. Which Potency did it give?
Its Potency is “inactive”.

How did the Potency turn out when C/C=C(/C(=C/C)c1ccc(O)cc1)c1ccc(O)cc1 was run?
Its Potency is “inactive”.

Nc1nc2ncc(CNc3ccc(C(=O)N[C@@H](CCC(=O)O)C(=O)O)cc3)nc2c(=O)[nH]1 was tested. Which Potency did it give?
Its Potency is 18.1 µM (active).

For C[C@]12CCC(=O)C=C1CC[C@H]1[C@@H]3CC[C@](O)(C(=O)CO)[C@@]3(C)C[C@H](O)[C@@]12F, which Potency is on record?
The Potency was “inactive”.

Which Potency does the source give for c1ccc(CNCCNCc2ccccc2)cc1 here?
Its Potency is “inactive”.

With OC(CCN1CCCCC1)(c1ccccc1)c1ccccc1 as the compound, how does the Potency read?
The Potency was “inactive”.

CNCC[C@@H](Oc1ccccc1C)c1ccccc1 was tested. Which Potency did it give?
Its Potency is “inactive”.

COCc1c(C(C)C)nc(C(C)C)c(/C=C/[C@@H](O)C[C@@H](O)CC(=O)O)c1-c1ccc(F)cc1 was tested. Which Potency did it give?
The Potency was “inactive”.

For C=C1C[C@H]2[C@@H]3C=C(C)C4=CC(=O)CC[C@]4(C)[C@H]3CC[C@]2(C)[C@@]1(OC(C)=O)C(C)=O, which Potency is on record?
The Potency was “inactive”.

How did the Potency turn out when CCCCCCCCCCCCCCNCCO was run?
Its Potency is “inactive”.

Which Potency does the source give for C#C[C@]1(OC(C)=O)CC[C@H]2[C@@H]3CCC4=C[C@@H](OC(C)=O)CC[C@@H]4[C@H]3CC[C@@]21C here?
The Potency was “inactive”.

How did the Potency turn out when C[C@@H]1CN(CCCn2c3ccccc3c3ccccc32)C[C@H](C)N1 was run?
The Potency was “inactive”.

CCC(=O)c1c(O)cc(O)cc1O was tested. Which Potency did it give?
The Potency was “inactive”.

CN(C)CC/C=C1\c2ccccc2Sc2ccc(Cl)cc21 was tested. Which Potency did it give?
The Potency was “inactive”.

Which Potency does the source give for CC(O)(P(=O)(O)O)P(=O)(O)O here?
Its Potency is “inactive”.

For C1CCc2nnnn2CC1, which Potency is on record?
The Potency was “inactive”.

For NCCc1ccn[nH]1, which Potency is on record?
Its Potency is “inactive”.

With CN1CCN(CCCN2c3ccccc3Sc3ccc(S(=O)(=O)N(C)C)cc32)CC1 as the compound, how does the Potency read?
The Potency was “inactive”.

How did the Potency turn out when COc1cccc(OC)c1C(=O)N[C@@H]1C(=O)N2[C@@H]1SC(C)(C)[C@@H]2C(=O)O was run?
Its Potency is “inactive”.

Which Potency does the source give for N[C@H](CO)C(=O)O here?
The Potency was “inactive”.

For Cc1cccc(C)c1NC(=O)CN1CCN(CCCC(c2ccc(F)cc2)c2ccc(F)cc2)CC1, which Potency is on record?
The Potency was “inactive”.

Which Potency does the source give for NC[C@H]1O[C@H](O[C@H]2[C@H](O)[C@@H](O[C@H]3O[C@H](CO)[C@@H](O)[C@H](N)[C@H]3O)[C@H](N)C[C@@H]2N)[C@H](N)[C@@H](O)[C@@H]1O here?
The Potency was “inactive”.

For CCN(CC)C(=O)N1CCN(C)CC1, which Potency is on record?
Its Potency is “inactive”.

With CCCC(=O)O[C@]1(C(=O)CO)CC[C@H]2[C@@H]3CCC4=CC(=O)CC[C@]4(C)[C@H]3[C@@H](O)C[C@@]21C as the compound, how does the Potency read?
The Potency was “inactive”.

Which Potency does the source give for CC(C)n1nc(-c2cc3cc(O)ccc3[nH]2)c2c(N)ncnc21 here?
The Potency was “inactive”.

With CN1CCC[C@@H]1c1cccnc1 as the compound, how does the Potency read?
The Potency was “inactive”.

Which Potency does the source give for C[C@H]1C[C@H]2[C@@H]3CCC4=CC(=O)C=C[C@]4(C)[C@@]3(Cl)[C@@H](O)C[C@]2(C)[C@@]1(O)C(=O)CO here?
The Potency was “inactive”.

CC(Cc1cccc(C(F)(F)F)c1)NCCOC(=O)c1ccccc1 (stereo not given) was tested. Which Potency did it give?
The Potency was “inactive”.
